The values that follow come from PubChem BioAssay (Tox21).

Activity calls are given as the source filed them. Where a call stands in place of a potency, no number is given. Calls follow the shape of the full dose curve.

Sequence of Gonadotropin-releasing hormone receptor (Homo sapiens) (P30968 whole entry, looked up): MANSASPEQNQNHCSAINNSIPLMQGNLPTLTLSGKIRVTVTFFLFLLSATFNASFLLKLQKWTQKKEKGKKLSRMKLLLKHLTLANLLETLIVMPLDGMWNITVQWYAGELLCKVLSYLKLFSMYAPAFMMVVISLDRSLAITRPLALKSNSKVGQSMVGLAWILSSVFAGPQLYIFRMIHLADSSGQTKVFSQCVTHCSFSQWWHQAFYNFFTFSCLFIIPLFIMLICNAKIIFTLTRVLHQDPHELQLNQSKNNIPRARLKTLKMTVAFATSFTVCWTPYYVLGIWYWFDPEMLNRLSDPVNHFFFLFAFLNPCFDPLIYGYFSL

The target of this experiment is Gonadotropin-releasing hormone receptor (Homo sapiens) (UniProt P30968). Kind of experiment: Human gonadotropin-releasing hormone receptor (GnRHR) small molecule agonists, calcium flux assay in GnRHR-HEK293 cells (AID 1920063). Also: nearly all actives have a fitted effect of over 35% in size. As to conditions: calcium flux fluorescence, agonist mode; series mostly up to 57.6 µM. The text has this:
National Center for Advancing Translational Sciences [NCATS]
Division of Preclinical Innovation [DPI]
U.S. Environmental Protection Agency [EPA]
National Institutes of Environmental Health Sciences [NIEHS]
National Toxicology Program [NTP]
U.S. Food and Drug Administration [FDA]
Gonadotropin-releasing hormone receptor (GnRHR) is a G-protein-coupled receptor (GPCR) and acts (through phospholipase C) to increase intracellular inositol trisphosphate and then release intracellular calcium stores. Cell-based GnRHR-Hek293 calcium influx assay is using HEK293 cells that have been genetically engineered to express the human GnRHR, which activity can be measured by calcium signaling. A compound/drug can activate (agonist) GnRHR that can be monitored by levels of intracellular calcium.
GnRHR-HEK293 cells developed by Codex Corp contain human GnRHR reporter gene, which was stably integrated into HEK 293 cells. The compound activation can be detected by fluorescence intensity via calcium flux assay. This cell line has been used to screen the Tox21 10K compound library to identify GnRHR agonists.
GnRHR-Hek293 cells were dispensed at 1500cells/4uL/well in 1536-well black wall/clear bottom plates using a multidrop dispenser. After the assay plates were incubated at a 37 C/5% CO2 incubator for 18 hours, 4 uL of Calcium Dye Solution was added to each well. The plates were incubated at 37 C for 1 hour. For agonist mode, 23 nL of compounds dissolved in DMSO, positive controls or DMSO only was transferred to the assay plate by a pin tool station. The fluorescence intensity in the plates was measured using FDSS 7000EX kinetic plate reader with a filter set of Ex/Em=480/540 for 3 min at 1 sec intervals. Each test compound was measured at 15 concentrations and in triplicates.
For orientation: Calcium flux is commonly read through the fluorescence of an indicator in the cells.
`CCOP(=S)(OCC)SCCS(=O)(=O)CC`: the Potency entry was “inactive”. For `CC(=O)[O-].[Tl+]`, the Potency result was “inactive”.

`NNC(N)=O`: the Potency entry was “inactive”. With `CNC(=O)Oc1cccc(C(C)C)c1`, the Potency result is “inactive”. For `CCC(C)c1cccc(C(C)CC)c1O` (stereo not given), the Potency entry is “inactive”. Take `CC(C)(C)C(O)C(Oc1ccc(Cl)cc1)n1cncn1` (stereo not given): the Potency result is “inactive”. With `Clc1c(Cl)c(Cl)c(Cl)c(Cl)c1Cl`, the activity change was -0.0134% [at 5.22 µM, active compounds read high] (inactive).

Take `O=C(Cl)C(Cl)(Cl)Cl`: the Potency result is “inactive”. Take `O=c1[nH]c2ccccc2n1CCCN1CCC(n2c(=O)[nH]c3cc(Cl)ccc32)CC1`: the Potency result is “inactive”. `CC[C@]1(O)CC[C@H]2[C@@H]3CCC4=CCCC[C@@H]4[C@H]3CC[C@@]21C`: the Potency entry is “inactive”. Consider `COc1ccc(C(=O)N2CCCC2=O)cc1`, for which the Potency result is “inactive”.

Regarding `CON(C)C(=O)Nc1ccc(Br)c(Cl)c1`, the Potency result was “inactive”. As to `O.O.O.O=C([O-])[C@H]([O-])[C@@H]([O-])C(=O)[O-].O=C([O-])[C@H]([O-])[C@@H]([O-])C(=O)[O-].[K+].[K+].[Sb+3].[Sb+3]`, the Potency entry was “inactive”. As to `C=CCN1CC[C@]23c4c5ccc(O)c4O[C@H]2C(=O)CC[C@@]3(O)[C@H]1C5`, the Potency entry was “inactive”.

Regarding `C[C@@H]1C[C@@H]([C@H](O)CC2CC(=O)NC(=O)C2)C(=O)[C@@H](C)C1`, the Potency entry was “inactive”. Turning to `Nc1cc(Cl)ccc1Cl`, the Potency result is “inactive”. Still for that read-out and setting: under `ClP(Cl)(Cl)(Cl)Cl` stands “inactive”. As to `Cc1nnc(-c2ccccc2)c(=O)n1N`, the Potency result was “inactive”. For the compound `CC(C(O)c1ccccc1)N(C)C/C=C/c1ccccc1` (stereo not given), the Potency result was “inactive”. As for `CC(C)OC(=O)C(O)(c1ccc(Cl)cc1)c1ccc(Cl)cc1`, the Potency result was “inactive”. With `ClC1=C(Cl)[C@]2(Cl)[C@H]3[C@H]([C@H]4C=C[C@H]3C4)[C@@]1(Cl)C2(Cl)Cl`, the Potency result is “inactive”. For `C1CCC(C2CCCCC2)CC1`, the Potency result is “inactive”.

Turning to `CNC(=O)Oc1ccc(N(C)C)c(C)c1`, the Potency entry was “inactive”.

With `O=C(O)CBr`, the Potency entry was “inactive”.

With `O=C1NCN(c2ccccc2)C12CCN(CC1COc3ccccc3O1)CC2` (stereo not given), the Potency result is “inactive”. On to `CC(C)(C)c1cc(O)ccc1O`, for which the Potency entry was “inactive”. Same read-out and setting: then `CC(Cc1ccc2c(c1)OCO2)NO` (stereo not given), with “inactive”.

Take `C=C(C)C(=O)OCCCCOC(=O)C(=C)C`: the Potency entry is “inactive”.

`O=C1OC(c2ccc(O)c(S(=O)(=O)O)c2)(c2ccc(O)c(S(=O)(=O)O)c2)c2c(Br)c(Br)c(Br)c(Br)c21`: the Potency entry is “inactive”. Take `O=[N+]([O-])c1c(Cl)c(Cl)cc(Cl)c1Cl`: the Potency result was “inactive”. Same read-out and setting: under `ClC1=C(Cl)[C@]2(Cl)[C@@H]3[C@@H](Cl)[C@H]4O[C@H]4[C@@H]3C1(Cl)C2(Cl)Cl` stands “inactive”; under `[As]#[In]`, “inactive”; under `O=C1OC(CCN2CCCCC2)OC1(c1ccccc1)c1ccccc1` (stereo not given), “inactive”. On the same count and under the same terms, then `CSC(=O)c1c(C(F)F)nc(C(F)(F)F)c(C(=O)SC)c1CC(C)C`, with “inactive”. Take `COc1cc(C[C@@H](C)N)c(OC)cc1Br`: the Potency entry is “inactive”. As for `Clc1ccc(Oc2ccccc2)cc1`, the Potency result is “inactive”. `CCOC(C(=O)OCCN(C)C)(c1ccccc1)c1ccccc1`: the Potency entry is “inactive”.

For `Nc1ccccc1C(=O)OC/C=C/c1ccccc1`, the Potency result was “inactive”. Regarding `CC(=O)c1cc(C(C)(C)C)cc2c1CCC2(C)C`, the Potency entry is “inactive”. With `CCOP(=O)(OCC)O/C(=C/Cl)c1ccc(Cl)cc1Cl`, the Potency result was “inactive”.
